# From the supplement of paper PMC4166925
# ± gives the standard deviation of the averaged measurements. In all, about 33,000 sequences were measured (“E-score (dimensionless, -0.5 to 0.5)”: median about -0.049, highest 2% from about 0.37 on). For the sample, the highest values were picked, then their nearest neighbours and some sequences at random.
# System: T1, PmTbr T-box DNA-binding domain (GST fusion)
# T1 sequence: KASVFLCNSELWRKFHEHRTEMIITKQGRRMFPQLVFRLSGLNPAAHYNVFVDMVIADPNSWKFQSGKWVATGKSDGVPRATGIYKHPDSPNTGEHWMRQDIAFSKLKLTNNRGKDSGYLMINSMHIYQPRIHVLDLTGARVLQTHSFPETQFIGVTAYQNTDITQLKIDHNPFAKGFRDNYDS
# Assay: PBM E-score of 8-mer (E-score (dimensionless, -0.5 to 0.5)); Tbr is Tbrain of the sea star Patiria miniata (Pm) or the sea urchin Strongylocentrotus purpuratus (Sp); higher = stronger binding preference
# Conditions: the construct has about 5 more residues each side
# Summary of the method: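 Universal Agilent oligonucleotide arrays, made double-stranded by primer extension, were incubated with 200 nM GST-fused Tbr T-box DNA-binding domain in PBS (pH 7.5). The protein was expressed in BL21 E. coli at 20 °C and purified by glutathione affinity chromatography. After scanning and quantification, the Universal PBM Analysis Suite assigned an enrichment E-score to each ungapped 8-mer, averaged over duplicate arrays.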
row,Sequence,PBM E-score of 8-mer
1,AGTCCTAG,-0.0285 ± 0.042
2,TAGGGTAA,-0.0929 ± 0.022
3,CCTTGTTA,0.126 ± 0.011
4,ACGACACT,0.298 ± 0.0045
5,AATCGCTG,-0.0604 ± 0.024
6,GGTGTGGA,0.432 ± 0.015
7,ACACCCAA,0.368 ± 0.035
8,ATCACATA,0.297 ± 0.028
9,AGTCACAG,0.135 ± 0.054
10,CTCACACA,0.41 ± 0.0079
11,ACCCTCAG,0.0121 ± 0.00031
12,CGTGTTTC,0.126 ± 0.034
13,ACGAGAAC,0.0117 ± 0.058
14,GGGTGCTA,0.4326 ± 0.0028
15,GAAAATAA,-0.0661 ± 0.086
16,CAGAGGCA,-0.215 ± 0.071
17,AGAGTTGC,0.0099 ± 0.0045
18,CCTGACAC,0.435 ± 0.0077
19,GCCGTGCC,0.0438 ± 0.036
20,CCCCTTTC,-0.124 ± 0.061
21,CGGTCAAA,-0.18 ± 0.0046
22,GACACTCC,0.336 ± 0.029

row,Sequence,PBM E-score of 8-mer
1,CATCAAAG,-0.0524 ± 0.035
2,GACCTTCA,-0.0991 ± 0.0084
3,CGCTAACG,0.3714 ± 0.0037
4,GGTCGACC,-0.253 ± 0.033
5,CAATAGTG,0.127 ± 0.061
6,AAAGCGTG,0.2812 ± 0.0023
7,GGCATGAA,-0.0787 ± 0.006
8,ACACCTGC,0.461 ± 0.017
9,ACTCAGCA,-0.151 ± 0.053
10,ATCACGCA,0.167 ± 0.0099
11,GCGTGAAC,0.405 ± 0.021
12,CTAGGTAA,-0.173 ± 0.055
13,AACACCTG,0.472 ± 0.0011
14,CCTGACAA,0.207 ± 0.027
15,CGAGTGCA,-0.0272 ± 0.087
16,ATAACACG,0.325 ± 0.05
17,ACGCGTGA,0.38 ± 0.012
18,AGTTCACC,-0.0448 ± 0.0017
19,GGGCACCA,-0.125 ± 0.059
20,ACACACCG,0.125 ± 0.027
21,AGGACACG,-0.0089 ± 0.017
22,AAAACGGG,-0.146 ± 0.0023

row,Sequence,PBM E-score of 8-mer
1,GGCGCGAC,0.377 ± 0.025
2,ACGCTAGT,0.036 ± 0.023
3,AGCGGGTG,0.308 ± 0.017
4,GGTGCCAC,0.398 ± 0.015
5,AAACATTC,-0.0525 ± 0.037
6,GATTCAGA,-0.206 ± 0.0085
7,CAATCATA,-0.102 ± 0.056
8,ACAAGTAT,0.112 ± 0.028
9,CAGTACCA,-0.0345 ± 0.056
10,AACCTATT,-0.172 ± 0.056
11,AGTGGAAT,-0.0212 ± 0.05
12,GGGTGACC,-0.0479 ± 0.082
13,AGGCGCGA,0.463 ± 0.0056
14,ATACCTAC,-0.172 ± 0.0048
15,CACCAGGG,0.0472 ± 0.096
16,AACTTGCG,0.137 ± 0.02
17,CCGCTAGA,0.0332 ± 0.029
18,AGGCGCTA,0.4421 ± 0.0025
19,ACTCAGAC,0.0474 ± 0.069
20,CATAGTAG,-0.286 ± 0.031
21,CCCCTAAG,-0.0688 ± 0.042
22,TGTGATAA,0.406 ± 0.046

row,Sequence,PBM E-score of 8-mer
1,ATGTGCGA,0.4691 ± 0.0032
2,CACAGTCC,0.0117 ± 0.032
3,GGTGCAAC,0.299 ± 0.033
4,ATGGTGTA,0.104 ± 0.021
5,AGACGTAA,-0.2 ± 0.092
6,ATAGCTCC,-0.134 ± 0.022
7,AAGGTGCG,0.45 ± 0.014
8,CTTCGCCC,-0.0791 ± 0.096
9,CAACACGA,0.161 ± 0.015
10,ATCCCGCG,-0.042 ± 0.095
11,GAGTGACA,0.373 ± 0.017
12,CATCAAAC,-0.0906 ± 0.034
13,CCGACACC,0.448 ± 0.018
14,GCGGTAAC,-0.0299 ± 0.029
15,CACCTTGC,0.4191 ± 0.0029
16,CGTCACAC,0.433 ± 0.017
17,GACAATCC,0.106 ± 0.018
18,ACCCCCCT,-0.152 ± 0.11
19,CTGCGAAA,0.368 ± 0.0074
20,AGACACCG,0.185 ± 0.012
21,GACACCCA,0.388 ± 0.032
22,GCAAACCC,-0.0342 ± 0.058
